According to the supplement of paper PMC10849652:
About 7,900 targets were measured; listed, in parts, are those with a hit and a random draw of the rest. About 0.6% of all pairs of compound and target were hits. Values without a mark were called inactive.

Experiments:
Experiment in all cases: log2 fold change, soluble protein after heating vs DMSO (PISA); higher = thermal stabilisation; K562 cells, 10 uM, 30 min; active = over 0.2 and 3.5 SD of the protein, either way, in both replicates (recomputed)
IRAK-1-4 Inhibitor I = compound: C1COCCN1CCN2C3=CC=CC=C3N=C2NC(=O)C4=CC(=CC=C4)[N+](=O)[O-] [IRAK-1-4 Inhibitor I]
In short: (§1)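 K562 cells (2×10^6 cells/mL) were treated with 10 μM compound for 30 min, and aliquots were heated for 3 min over 48°C-58°C. Pooled aliquots were extracted in PBS with 0.5% NP-40 at 4°C, and the supernatant after 21,000xg for 90 min was measured by TMTpro 16plex LC-MS/MS with channel sums equalised. Reported thermal stability, relative to control samples and from duplicates, is a log2 fold change.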

ibrutinib = compound: C=CC(=O)N1CCC[C@@H](n2nc(-c3ccc(Oc4ccccc4)cc3)c3c(N)ncnc32)C1 [ibrutinib]
In short: as §1

[1] = compound: CC(=O)c1cnc2ccc(-c3cc(Cl)c(O)c(Cl)c3)nc2c1N[C@H]1CC[C@H](CN(C)C)CC1
In short: as §1

ralimetinib = compound: CC(C)(C)Cn1c(N)nc2ccc(-c3[nH]c(C(C)(C)C)nc3-c3ccc(F)cc3)nc21 [ralimetinib]
In short: as §1

[2] = compound: CC(C)(O)CC(=O)NCCn1ccc2ncnc(Nc3ccc(Oc4cccc(C(F)(F)F)c4)c(Cl)c3)c21
In short: as §1

[3] = compound: CC(C)C1=C2N=C(C=C(N2N=C1)NCC3=CC=CC=C3)NCCCCCCN
In short: as §1

[4] = compound: CC(C)C[C@@H](C=O)NC(=O)[C@H](CC(C)C)NC(=O)[C@H](CC(C)C)NC(=O)OCc1ccccc1
In short: as §1

pinometostat = compound: CC(C)N(C[C@H]1O[C@@H](n2cnc3c(N)ncnc32)[C@H](O)[C@@H]1O)[C@H]1C[C@@H](CCc2nc3cc(C(C)(C)C)ccc3[nH]2)C1 [pinometostat]
In short: as §1

[5] = compound: CC1=C(C(CC(=O)N1)C2=CC=C(C=C2)C(F)(F)F)C(=O)NC3=C(C=C4C(=C3)C=NN4)F
In short: as §1

[6] = compound: CC1=C(C2=C(C=C1)C(=O)C3=CC=CC=C3N2CCCN)C
In short: as §1

Sequence of UniProt Q06609 (Q06609 whole entry, looked up): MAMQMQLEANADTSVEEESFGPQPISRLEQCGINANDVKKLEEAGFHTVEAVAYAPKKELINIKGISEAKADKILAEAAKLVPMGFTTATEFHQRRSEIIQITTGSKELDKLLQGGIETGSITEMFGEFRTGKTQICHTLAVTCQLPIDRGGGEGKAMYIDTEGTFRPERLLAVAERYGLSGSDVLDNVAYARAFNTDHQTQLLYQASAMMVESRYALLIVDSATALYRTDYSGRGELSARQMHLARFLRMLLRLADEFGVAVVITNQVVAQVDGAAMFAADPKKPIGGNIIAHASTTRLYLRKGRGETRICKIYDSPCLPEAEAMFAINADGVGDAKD
Sequence of UniProt Q8IZV5 (Q8IZV5 whole entry, looked up): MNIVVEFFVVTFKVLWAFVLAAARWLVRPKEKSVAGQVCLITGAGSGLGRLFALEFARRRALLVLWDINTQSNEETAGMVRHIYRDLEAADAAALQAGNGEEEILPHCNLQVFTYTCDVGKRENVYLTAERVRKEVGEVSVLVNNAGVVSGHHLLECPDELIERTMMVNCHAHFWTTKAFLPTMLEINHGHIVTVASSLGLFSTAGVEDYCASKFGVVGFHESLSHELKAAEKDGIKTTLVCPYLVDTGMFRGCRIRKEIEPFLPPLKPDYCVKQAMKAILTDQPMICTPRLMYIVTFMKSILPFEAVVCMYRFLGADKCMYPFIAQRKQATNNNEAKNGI
Sequence of UniProt Q9H4A4 (Q9H4A4 whole entry, looked up): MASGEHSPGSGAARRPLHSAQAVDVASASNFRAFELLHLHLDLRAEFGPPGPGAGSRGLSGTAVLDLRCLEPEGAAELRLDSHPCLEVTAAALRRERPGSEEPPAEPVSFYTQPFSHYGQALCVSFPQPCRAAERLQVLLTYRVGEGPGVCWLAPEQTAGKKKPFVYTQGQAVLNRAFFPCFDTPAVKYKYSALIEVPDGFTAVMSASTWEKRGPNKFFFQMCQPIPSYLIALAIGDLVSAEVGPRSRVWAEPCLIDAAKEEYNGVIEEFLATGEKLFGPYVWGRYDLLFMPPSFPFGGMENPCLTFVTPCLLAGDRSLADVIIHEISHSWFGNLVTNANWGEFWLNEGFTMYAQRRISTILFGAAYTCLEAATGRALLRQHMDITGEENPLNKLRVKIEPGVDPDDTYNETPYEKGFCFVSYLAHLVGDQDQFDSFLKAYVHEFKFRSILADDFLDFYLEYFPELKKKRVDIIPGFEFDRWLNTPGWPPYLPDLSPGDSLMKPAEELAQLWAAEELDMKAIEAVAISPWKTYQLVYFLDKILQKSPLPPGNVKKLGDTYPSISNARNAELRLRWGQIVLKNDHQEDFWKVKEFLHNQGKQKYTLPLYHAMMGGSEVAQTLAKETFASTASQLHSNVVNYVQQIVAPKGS
Sequence of UniProt O75792 (O75792 whole entry, looked up): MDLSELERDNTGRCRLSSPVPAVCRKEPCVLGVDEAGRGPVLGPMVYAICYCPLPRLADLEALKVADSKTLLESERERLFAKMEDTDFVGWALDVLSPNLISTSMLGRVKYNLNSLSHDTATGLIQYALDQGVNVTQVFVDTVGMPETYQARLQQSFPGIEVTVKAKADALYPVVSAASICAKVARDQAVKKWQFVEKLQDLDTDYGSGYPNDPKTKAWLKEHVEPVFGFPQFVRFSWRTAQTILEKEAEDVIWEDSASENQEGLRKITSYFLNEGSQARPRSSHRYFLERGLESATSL
Sequence of UniProt Q9BWF3 (Q9BWF3 whole entry, looked up): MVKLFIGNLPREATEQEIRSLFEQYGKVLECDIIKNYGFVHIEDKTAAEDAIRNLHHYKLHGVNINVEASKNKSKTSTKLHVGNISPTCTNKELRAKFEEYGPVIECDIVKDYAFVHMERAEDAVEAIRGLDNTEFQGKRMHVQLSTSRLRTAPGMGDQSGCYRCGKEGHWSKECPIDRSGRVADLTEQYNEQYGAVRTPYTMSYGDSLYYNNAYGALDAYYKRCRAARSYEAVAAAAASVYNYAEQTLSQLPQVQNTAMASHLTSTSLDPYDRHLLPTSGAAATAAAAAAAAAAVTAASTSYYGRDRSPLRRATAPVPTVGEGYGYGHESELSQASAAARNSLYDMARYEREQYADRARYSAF
Sequence of UniProt Q96EE3 (Q96EE3 whole entry, looked up): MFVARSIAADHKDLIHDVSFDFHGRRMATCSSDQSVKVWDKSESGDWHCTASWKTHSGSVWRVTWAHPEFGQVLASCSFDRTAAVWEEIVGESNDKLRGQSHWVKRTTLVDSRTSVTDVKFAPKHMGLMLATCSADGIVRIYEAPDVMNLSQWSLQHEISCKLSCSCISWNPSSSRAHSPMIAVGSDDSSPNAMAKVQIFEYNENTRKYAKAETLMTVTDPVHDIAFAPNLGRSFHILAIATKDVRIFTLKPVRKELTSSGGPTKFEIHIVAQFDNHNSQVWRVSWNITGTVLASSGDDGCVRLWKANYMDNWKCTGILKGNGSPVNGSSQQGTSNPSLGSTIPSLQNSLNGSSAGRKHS
Sequence of UniProt Q5T160 (Q5T160 whole entry, looked up): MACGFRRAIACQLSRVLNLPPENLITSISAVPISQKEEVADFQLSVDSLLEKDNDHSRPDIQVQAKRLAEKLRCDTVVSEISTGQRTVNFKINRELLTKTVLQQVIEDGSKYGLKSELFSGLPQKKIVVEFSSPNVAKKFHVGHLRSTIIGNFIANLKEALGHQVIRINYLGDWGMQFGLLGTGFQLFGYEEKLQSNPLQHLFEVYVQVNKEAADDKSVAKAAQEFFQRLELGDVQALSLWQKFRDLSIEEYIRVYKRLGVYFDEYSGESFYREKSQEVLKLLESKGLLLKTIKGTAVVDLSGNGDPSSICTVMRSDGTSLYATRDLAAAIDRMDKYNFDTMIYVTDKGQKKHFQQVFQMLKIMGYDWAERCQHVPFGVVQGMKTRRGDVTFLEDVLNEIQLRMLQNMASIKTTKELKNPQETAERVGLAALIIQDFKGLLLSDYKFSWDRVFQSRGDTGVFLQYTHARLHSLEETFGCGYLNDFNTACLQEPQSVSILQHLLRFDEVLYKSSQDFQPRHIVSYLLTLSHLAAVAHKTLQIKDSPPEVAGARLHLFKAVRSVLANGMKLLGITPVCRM
Sequence of UniProt Q8NBJ9 (Q8NBJ9 whole entry, looked up): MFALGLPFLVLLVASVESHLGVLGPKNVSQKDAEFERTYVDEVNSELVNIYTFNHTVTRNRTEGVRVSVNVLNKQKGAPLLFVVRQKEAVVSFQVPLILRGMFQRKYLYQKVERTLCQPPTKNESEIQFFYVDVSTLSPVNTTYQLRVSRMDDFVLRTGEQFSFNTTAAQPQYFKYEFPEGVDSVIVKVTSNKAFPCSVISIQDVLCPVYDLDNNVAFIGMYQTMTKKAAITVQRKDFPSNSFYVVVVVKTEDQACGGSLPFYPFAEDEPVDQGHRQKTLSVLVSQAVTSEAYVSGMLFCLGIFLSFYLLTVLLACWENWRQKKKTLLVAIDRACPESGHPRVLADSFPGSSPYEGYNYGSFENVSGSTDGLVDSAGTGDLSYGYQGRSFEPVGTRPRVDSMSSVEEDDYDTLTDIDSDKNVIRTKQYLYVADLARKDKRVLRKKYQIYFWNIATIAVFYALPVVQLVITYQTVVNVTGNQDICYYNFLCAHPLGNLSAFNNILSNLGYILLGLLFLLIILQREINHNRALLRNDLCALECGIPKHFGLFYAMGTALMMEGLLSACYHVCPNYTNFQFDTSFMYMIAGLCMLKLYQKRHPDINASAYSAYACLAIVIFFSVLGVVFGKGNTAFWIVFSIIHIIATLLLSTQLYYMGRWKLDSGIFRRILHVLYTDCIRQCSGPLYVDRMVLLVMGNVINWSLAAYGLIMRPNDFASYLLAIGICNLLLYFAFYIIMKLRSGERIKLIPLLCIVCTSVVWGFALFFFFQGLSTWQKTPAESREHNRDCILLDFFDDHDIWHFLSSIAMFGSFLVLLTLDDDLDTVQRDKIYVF
Sequence of UniProt Q15287 (Q15287 whole entry, looked up): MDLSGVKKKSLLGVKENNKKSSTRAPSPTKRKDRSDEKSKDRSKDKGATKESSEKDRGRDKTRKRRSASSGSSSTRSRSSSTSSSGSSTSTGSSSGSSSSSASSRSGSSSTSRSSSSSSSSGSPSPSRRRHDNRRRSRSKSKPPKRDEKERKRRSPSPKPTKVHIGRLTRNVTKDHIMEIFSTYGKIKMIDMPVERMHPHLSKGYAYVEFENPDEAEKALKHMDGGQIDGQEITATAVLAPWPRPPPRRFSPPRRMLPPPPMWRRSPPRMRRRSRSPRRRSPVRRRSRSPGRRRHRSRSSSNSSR
Sequence of UniProt Q99961 (Q99961 whole entry, looked up): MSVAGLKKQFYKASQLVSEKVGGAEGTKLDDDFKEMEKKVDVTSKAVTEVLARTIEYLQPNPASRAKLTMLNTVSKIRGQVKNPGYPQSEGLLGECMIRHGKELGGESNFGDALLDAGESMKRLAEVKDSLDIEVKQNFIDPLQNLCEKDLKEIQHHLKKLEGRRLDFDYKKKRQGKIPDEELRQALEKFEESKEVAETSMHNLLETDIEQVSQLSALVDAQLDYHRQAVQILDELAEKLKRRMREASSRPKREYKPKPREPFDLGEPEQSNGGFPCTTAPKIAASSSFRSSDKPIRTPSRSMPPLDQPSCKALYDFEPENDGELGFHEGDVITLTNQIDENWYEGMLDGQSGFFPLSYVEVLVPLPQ
Sequence of UniProt O00560 (O00560 whole entry, looked up): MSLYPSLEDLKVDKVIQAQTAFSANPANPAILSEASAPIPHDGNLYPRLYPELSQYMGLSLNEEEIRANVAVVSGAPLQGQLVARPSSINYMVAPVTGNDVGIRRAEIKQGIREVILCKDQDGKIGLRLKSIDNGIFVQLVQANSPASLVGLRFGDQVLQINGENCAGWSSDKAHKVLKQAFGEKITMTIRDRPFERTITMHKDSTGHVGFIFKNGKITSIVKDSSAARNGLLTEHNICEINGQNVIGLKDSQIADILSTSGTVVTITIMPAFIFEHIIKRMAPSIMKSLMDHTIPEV
Sequence of UniProt Q15382 (Q15382 whole entry, looked up): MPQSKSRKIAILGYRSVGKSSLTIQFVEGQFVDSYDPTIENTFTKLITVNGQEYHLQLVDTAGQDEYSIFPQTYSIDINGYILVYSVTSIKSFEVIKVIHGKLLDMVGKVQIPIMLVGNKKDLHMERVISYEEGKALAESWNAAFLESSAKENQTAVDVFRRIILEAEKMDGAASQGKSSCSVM

Target | log2 fold change (IRAK-1-4 Inhibitor I) | log2 fold change (ibrutinib) | log2 fold change [1] | log2 fold change (ralimetinib) | log2 fold change [2] | log2 fold change [3] | log2 fold change [4] | log2 fold change (pinometostat) | log2 fold change [5] | log2 fold change [6]
SEH1L isoform 1 (UniProt Q96EE3) | 0.028 | -0.021 | -0.056 | -0.014 | 0.03 | -0.019 | -0.026 | 0.011 | 0.039 | 0
RHEB (UniProt Q15382) | 0.006 | -0.016 | -0.04 | -0.112 | -0.01 | 0.027 | -0.055 | -0.035 | -0.014 | 0.093
RARS2 (UniProt Q5T160) | 0.053 | 0.003 | -0.012 | -0.039 | -0.081 | -0.214 | -0.061 | -0.032 | -0.011 | -0.007
SLC12A9 (UniProt Q9BXP2) | 0.112 | -0.001 | 0.016 | -0.106 | -0.012 | -0.165 | 0.033 | -0.018 | 0.028 | 0.056
RAC3 (UniProt P60763) | 0.115 | 0.022 | 0.104 | -0.008 | 0.032 | 0.082 | -0.009 | -0.081 | 0.003 | 0.102
SIDT2 isoform 2 (UniProt Q8NBJ9) | -0.017 | 0.123 | -0.039 | -0.143 | -0.021 | -0.353 (active) | 0 | 0.271 | 0.009 | 0.005
RAD51 (UniProt Q06609) | 0.017 | 0.013 | -0.061 | -0.074 | -0.059 | -0.016 | 0.048 | -0.024 | 0.05 | 0.102
RBM4 (UniProt Q9BWF3) | -0.038 | -0.023 | -0.083 | 0.099 | 0.019 | -0.136 | 0.074 | 0.076 | 0.007 | -0.027
SDCBP (UniProt O00560) | 0.021 | 0.139 | -0.02 | -0.036 | -0.064 | -0.671 (active) | 0.181 | 0.057 | 0.073 | -0.007
SH3GL1 (UniProt Q99961) | -0.09 | -0.021 | -0.059 | 0.052 | -0.097 | -0.238 | 0.013 | 0.032 | 0.018 | 0.037
RIC8A isoform 3 (UniProt Q9NPQ8) | -0.073 | -0.051 | -0.193 | 0.06 | -0.052 | -0.354 | 0.066 | 0.166 | -0.005 | -0.132
RDH10 (UniProt Q8IZV5) | 0.076 | 0.159 | -0.07 | 0.008 | 0.075 | 0.069 | -0.043 | -0.018 | 0.007 | 0.007
SETD3 (UniProt Q86TU7) | -0.007 | 0.011 | -0.018 | -0.041 | -0.013 | 0.027 | -0.022 | 0.002 | -0.03 | 0.05
RIPK1 (UniProt Q13546) | -0.104 | -0.081 | -0.201 | 0.195 | -0.023 | -0.23 | 0.14 | 0.123 | -0.014 | 0.056
RNPEP (UniProt Q9H4A4) | -0.004 | -0.018 | 0.02 | 0.011 | -0.055 | -0.182 | -0.021 | 0.018 | 0.004 | 0.137
RSL1D1 (UniProt O76021) | -0.071 | -0.011 | 0.22 | 0.105 | 0.212 | 0.538 | 0.076 | 0.393 | -0.072 | -0.299

Target | log2 fold change (IRAK-1-4 Inhibitor I) | log2 fold change (ibrutinib) | log2 fold change [1] | log2 fold change (ralimetinib) | log2 fold change [2] | log2 fold change [3] | log2 fold change [4] | log2 fold change (pinometostat) | log2 fold change [5] | log2 fold change [6]
RCOR3 isoform 3 (UniProt Q9P2K3) | 0.009 | -0.053 | -0.188 | 0.017 |  | -0.048 | 0.062 | -0.038 | 0.011 | -0.035
RRAS2 isoform 4 (UniProt P62070) | 0.011 | 0.097 | -0.009 | -0.023 | 0.242 | 0.077 | 0.005 | -0.034 | -0.019 | 0.077
RNPS1 (UniProt Q15287) | -0.159 | -0.031 | -0.317 | 0.128 | -0.039 | -0.126 | 0.066 | 0.08 | -0.032 | -0.746 (active)
SIRT2 (UniProt Q8IXJ6) | 0.047 | -0.003 | -0.003 | -0.023 | 0.041 | -0.033 | 0.028 | -0.002 | -0.075 | -0.022
RABGAP1L isoform 5 (UniProt Q5R372) | 0.04 | -0.031 | -0.025 |  | -0.057 | -0.125 |  | -0.17 | -0.297 | -0.271
SEC24A (UniProt O95486) | -0.038 | -0.017 | -0.013 | 0.018 | -0.066 | -0.057 | -0.005 | 0.005 | 0.009 | 0.019
RNASEH2A (UniProt O75792) | 0 | 0.008 | -0.07 | -0.08 | -0.029 | -0.122 | 0.074 | -0.003 | 0.001 | 0.042
RPA1 (UniProt P27694) | -0.026 | -0.022 | -0.03 | -0.008 | -0.053 | -0.019 | -0.027 | -0.021 | -0.007 | 0.202
RPS21 (UniProt P63220) | -0.004 | -0.035 | 0.055 | -0.014 | 0.069 | 0.056 | 0.075 | -0.022 | 0.014 | -0.02
RAD50, A0A494C0Y7 | 0.015 | 0.072 | -0.037 | -0.085 |  |  | 0.196 | 0.015 |  | 0.051
SHROOM2 (UniProt Q13796) | 0.236 | 0.065 | 0.137 |  | 0.009 | 0.155 |  | -0.182 | -0.015 | 0.072
SF3B5 (UniProt Q9BWJ5) | 0.055 | 0.127 | -0.067 |  | -0.224 | 0.118 |  | 0.045 | 0.011 | 0.156
RAB3IL1 (UniProt Q8TBN0) | 0.018 | -0.009 | 0.018 | 0.064 | -0.036 | -0.014 | 0.057 | -0.029 | -0.004 | 0.037
SDHAF4 (UniProt Q5VUM1) | -0.071 | 0.01 | -0.055 |  | 0.081 | 0.149 |  | -0.082 | -0.101 | 0.021
SERINC3 (UniProt Q13530) | -0.006 | -0.01 | -0.027 | -0.14 | -0.304 | -0.399 (active) | 0.17 | -0.01 | 0 | -0.039
SERPINA7 (UniProt P05543) | 0.095 | 0.229 | 0.227 | -0.062 | 0.314 | 0.066 | 0.043 | 0 | 0.077 | -0.245
